Screens as filed in PubChem BioAssay.
Most compounds without a hit are left out; they make up all but 1.1% or so of the library.
SRC1 inh = human NCOA1 inhibition; actives 0.12% (n = 360,000); HEK293 GAL4-SRC1 luciferase reporter, luminescence; AID 588354; inhibition, % at 3.6 µM; Q15788;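 active means inhibition above the campaign mean plus 3 SD, with each screening campaign given its own cutoff, cut at about 60% in these data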;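 further: 0% = DMSO treated cells and 100% = gossypol at 36 µM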
GalR3 antag = human GalR3 antagonism; O60755; HEK293 GalR3-CNG cAMP membrane potential fluorescence; galR3 body fused to GalR1 C-terminus; inhibition, % at 3 µM; actives 0.44% (n = 360,000);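 active means inhibition above the screen-wide average plus 3 SD, cut at about 13% in these data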;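 further: forskolin and galanin both at EC90 stimulate the cells; cAMP rise reported by CNG channel membrane potential dye signal; 0% = forskolin plus galanin with DMSO and 100% = forskolin alone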
NR5A2 inv ag = suppresses constitutive activity of human LRH-1. AID 602396. inhibition, % at 3.6 µM. O00482. HEK293T StAR-luciferase reporter, LRH-1 transfected, 24 h. actives 0.13% (n = 360,000);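 active means inhibition above the mean inhibition of all tested compounds plus 3 SD, cut at about 73% in these data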;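 further: 0% = DMSO wells and 100% = reporter-only cells lacking LRH-1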
NR2F2 inh = inhibitors of human COUP-TFII (NR2F2); AID 686940; inhibition, % at 8.6 µM; HEK293T NGFI-A luciferase reporter, luminescence; P24468; actives 0.7% (n = 370,000);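 active means inhibition above a per-plate cutoff, mean inhibition of test wells between control levels plus 3 SD, cut at about 38% in these data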;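 further: cells cotransfected with COUP-TFII expression vector driving the NGFI-A reporter; 0% = median of COUP-TF2 test wells and 100% = reporter-only cells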
SRC2 inh = inhibits human steroid receptor coactivator 2; Q15596; HEK293 GAL4-SRC2 luciferase reporter, luminescence; inhibition, % at 9 µM; actives 0.17% (n = 370,000);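 active means inhibition above the mean inhibition of all tested compounds plus 3 SD, set per campaign, cut at about 52% in these data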;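 further: 0% = DMSO treated cells and 100% = cells given Gossypol at 36 µM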
SRC3 inh = inhibits human SRC3 coactivator. HEK293 GAL4-SRC3 luciferase reporter, luminescence. AID 588352. inhibition, % at 3.6 µM. actives 0.17% (n = 360,000);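 active means inhibition above a per-campaign cutoff, the mean of all compounds plus 3 SD, cut at about 60% in these data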;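 further: 0% = DMSO-treated cells and 100% = gossypol-treated cells at 36 µM; higher means less SRC3-driven luciferase light from the GAL4 reporter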
VP16 Luc counter = inhibits VP16 reporter, flagging COUP-TFII antagonist hits | AID 687007 | actives 25% (n = 2,500) | HEK293 Gal4-VP16 luciferase reporter, luminescence | shares compounds with NR2F2 inh | inhibition, % at 8.5 µM; in the data active means inhibition above about 13%
NR2F2 inh conf = confirmation of human COUP-TFII (NR2F2) inhibitors. shares compounds with NR2F2 inh. HEK293 NGFI-A luciferase reporter, luminescence. inhibition, % at 8.5 µM. actives 45% (n = 2,500). AID 687008;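 active means mean inhibition over three repeats above a set limit taken from the earlier primary screen, cut at about 38% in these data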;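 further: 100% = cells given the luciferase reporter alone without the COUP-TF2 vector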
* = called active by the depositor; x = not tested or not shown; ! = not active in a repeat.

SMILES	SRC1 inh	GalR3 antag	NR5A2 inv ag	NR2F2 inh	SRC2 inh	SRC3 inh	VP16 Luc counter	NR2F2 inh conf
CN1C(=O)[C@@]23C[C@]4(c5c[nH]c6ccccc56)c5ccccc5N(S(=O)(=O)c5ccccc5)[C@@H]4N2C(=O)[C@@H]1SS3	x	x	x	107*	x	x	88*	90*
O=C(N/N=C/c1c(O)n(CCc2ccc(F)cc2)c(=O)[nH]c1=O)c1ccccc1	-84	1	-22	-17	-21	-38	x	x
CN1CC2=CC(O)CC3Oc4c(O)ccc(c4[C@]23C)C1 (stereo partly drawn)	-13	-7	-23	6	-2	7	x	x
CC[C@@H](O)C[C@H]1CCC[C@@]2(C[C@@H]3OC(=O)/C=C/[C@@](C)(O)[C@@H](O)[C@H](C)[C@@H](O)[C@H](OC4CCC(N(C)C)C(C)O4)[C@@H](O)[C@](C)(O)CCCCC/C=C/[C@@H]4CC(C)(C)O[C@@]4(O)C[C@H](O2)[C@H]3C)O1 (stereo partly drawn)	69*	7	92*	80*	-17	73*	3	73*
CN1CC(Br)C(=O)NC1=O (stereo not drawn)	-16	-4	-3	5	-8	-9	x	x
Cc1cc(OCC(=O)NCC2CCC(C(=O)O)CC2)c2c3c(c(=O)oc2c1)CCC3 (stereo not drawn)	-19	1	-25	-4	-5	7	x	x
Oc1ccc(-[n+]2c(-c3ccccc3)cc(-c3ccccc3)cc2-c2ccccc2)cc1	17	-2	34	62*	37	-48	8	51*
C=C1C(=O)O[C@@H]2C[C@@H](C)[C@@H]3C=CC(=O)[C@@]3(C)[C@@H](O)[C@H]12	37	x	87*	97*	85*	61	84*	99*
O=[N+]([O-])c1c(Cl)c(Cl)c(Cl)c(Cl)c1Cl	-20	-3	-5	8	-21	2	x	x
O=C(c1ccc(Cl)cc1)C1CCCN(Cc2cccc3ncccc23)C1 (stereo not drawn)	4	-4	-2	41*	33	17	12	45*
COc1ccc(CC2NCC(O)C2OC(C)=O)cc1 (stereo not drawn)	95*	-3	103*	88*	68*	95*	22*	82*
CC(=O)OC1C(O)C(C)OC(OC2C(OC(=O)C3CCC4C(C3)OC3(CC(OC(=O)/C=C/c5ccccc5)C(C)CO3)C43CO3)OC(C)C(O)C2OC(C)=O)C1O (stereo not drawn)	96*	-4	99*	91*	72*	95*	23*	87*
C[C@@H]1O[C@@H](O[C@H]2C[C@@H](O)[C@]3(CO)[C@H]4[C@H](O)C[C@]5(C)[C@@H](C6COC(=O)C6)CC[C@]5(O)[C@@H]4CC[C@]3(O)C2)[C@H](O)[C@H](O)[C@H]1O (stereo partly drawn)	69*	22*	99*	68*	19	57	21*	59*
O=C(O)C(Cc1cnc[nH]1)NS(=O)(=O)c1ccc(Br)cc1 (stereo not drawn)	-35	-8	16	-21	25	-6	x	x
CC(Cc1ccc(O)cc1)NCC(O)c1cc(O)cc(O)c1 (stereo not drawn)	-25	x	8	-77	-20	-25	x	x
O=C(N/N=C/c1c(O)n(Cc2ccccc2)c(=O)[nH]c1=O)c1ccccc1O	-30	0	-2	4	-33	-8	x	x
COC(=O)C12OCC34C(CC5C(C)=C(O)C(=O)CC5(C)C3C(O)C1O)OC(=O)C(OC(=O)/C=C(\C)C(C)C)C24 (stereo not drawn)	96*	-1	98*	94*	74*	94*	20*	88*
CCN(CC)c1ccc(/C=C2\C(=O)NC(=O)N(CC3CCCO3)C2=O)cc1 (stereo not drawn)	-10	0	30	-1	-9	1	x	x
CCCNC(=O)N1[C@H]2CC[C@@H]1C(C(=O)OC)=C(c1cc3ccccc3o1)C2	-3	-5	-1	11	-5	-19	x	x
O=C(c1ccc(C(F)(F)F)cc1)C1CCCN(Cc2ccncc2)C1 (stereo not drawn)	-6	4	21	46*	22	20	7	18
